{
  "source": "the supplement of paper PMC12067093",
  "about": "“Discovery and optimisation of a covalent ligand for TRIM25 and its application to targeted protein ubiquitination” (Chemical Science, 2025)",
  "note": "Of roughly 21,000 targets only a part is listed; those with the largest changes were picked by preference.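 Note: competitive chemoproteomic profiling in live THP-1 cells with an iodoacetamide desthiobiotin (IA-DTB) probe, comparing probe-labelled peptide intensities in compound-treated cells against DMSO-treated controls.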",
  "data": [
    {"compound": "CC1Cc2ccccc2N1C(=O)C1CCCN(C1)C(=O)CCl (mixture of isomers) [TRIM25 ligand 11 (diastereomer mixture)]", "experiment": "probe-labelled cysteine peptide fold change vs DMSO (competition) (log2 fold change); higher = less target engagement (more negative = stronger competition)", "settings": "10 µM; THP-1; incubation time: 4 h", "values": [
      {"target": "AIP_O00170_78_LPVWETIVCTMR (UniProt O00170)", "sequence (O00170 whole entry, looked up)": "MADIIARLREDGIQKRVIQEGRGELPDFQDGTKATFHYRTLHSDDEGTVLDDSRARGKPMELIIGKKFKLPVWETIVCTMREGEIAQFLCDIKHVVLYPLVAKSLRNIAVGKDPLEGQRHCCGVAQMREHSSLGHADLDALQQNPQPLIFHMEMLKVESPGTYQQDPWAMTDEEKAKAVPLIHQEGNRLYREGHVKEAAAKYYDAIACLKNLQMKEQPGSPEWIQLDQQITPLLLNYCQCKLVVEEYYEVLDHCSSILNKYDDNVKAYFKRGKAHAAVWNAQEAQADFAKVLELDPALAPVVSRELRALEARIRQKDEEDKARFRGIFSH", "probe-labelled cysteine peptide fold change": -0.126},
      {"target": "APTX_Q7Z2E3_161_DAAQEAEAGTGLEPGSNSGQCSVPLK (UniProt Q7Z2E3)", "sequence (Q7Z2E3 whole entry, looked up)": "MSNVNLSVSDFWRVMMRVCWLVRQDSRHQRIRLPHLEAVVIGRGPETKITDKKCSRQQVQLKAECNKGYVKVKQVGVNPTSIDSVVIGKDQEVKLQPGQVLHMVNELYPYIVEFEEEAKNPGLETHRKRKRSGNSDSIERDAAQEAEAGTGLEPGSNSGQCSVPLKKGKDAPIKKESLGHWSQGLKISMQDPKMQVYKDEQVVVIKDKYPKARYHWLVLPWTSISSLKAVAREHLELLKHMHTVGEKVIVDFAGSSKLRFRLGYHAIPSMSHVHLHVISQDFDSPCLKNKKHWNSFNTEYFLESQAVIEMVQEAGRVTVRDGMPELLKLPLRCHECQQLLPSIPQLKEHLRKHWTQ", "probe-labelled cysteine peptide fold change": 0.282},
      {"target": "ARHGAP25_P42331_154_VAGTPCGVFGQR (UniProt P42331)", "probe-labelled cysteine peptide fold change": 0.0288},
      {"target": "AGPS_O00116_226_IVNLACK (UniProt O00116)", "probe-labelled cysteine peptide fold change": 0.221},
      {"target": "ARHGAP45_Q92619_528_SATISYYQMMHMQTAPLPVHFQMLCESSK (UniProt Q92619)", "sequence (Q92619 whole entry, looked up)": "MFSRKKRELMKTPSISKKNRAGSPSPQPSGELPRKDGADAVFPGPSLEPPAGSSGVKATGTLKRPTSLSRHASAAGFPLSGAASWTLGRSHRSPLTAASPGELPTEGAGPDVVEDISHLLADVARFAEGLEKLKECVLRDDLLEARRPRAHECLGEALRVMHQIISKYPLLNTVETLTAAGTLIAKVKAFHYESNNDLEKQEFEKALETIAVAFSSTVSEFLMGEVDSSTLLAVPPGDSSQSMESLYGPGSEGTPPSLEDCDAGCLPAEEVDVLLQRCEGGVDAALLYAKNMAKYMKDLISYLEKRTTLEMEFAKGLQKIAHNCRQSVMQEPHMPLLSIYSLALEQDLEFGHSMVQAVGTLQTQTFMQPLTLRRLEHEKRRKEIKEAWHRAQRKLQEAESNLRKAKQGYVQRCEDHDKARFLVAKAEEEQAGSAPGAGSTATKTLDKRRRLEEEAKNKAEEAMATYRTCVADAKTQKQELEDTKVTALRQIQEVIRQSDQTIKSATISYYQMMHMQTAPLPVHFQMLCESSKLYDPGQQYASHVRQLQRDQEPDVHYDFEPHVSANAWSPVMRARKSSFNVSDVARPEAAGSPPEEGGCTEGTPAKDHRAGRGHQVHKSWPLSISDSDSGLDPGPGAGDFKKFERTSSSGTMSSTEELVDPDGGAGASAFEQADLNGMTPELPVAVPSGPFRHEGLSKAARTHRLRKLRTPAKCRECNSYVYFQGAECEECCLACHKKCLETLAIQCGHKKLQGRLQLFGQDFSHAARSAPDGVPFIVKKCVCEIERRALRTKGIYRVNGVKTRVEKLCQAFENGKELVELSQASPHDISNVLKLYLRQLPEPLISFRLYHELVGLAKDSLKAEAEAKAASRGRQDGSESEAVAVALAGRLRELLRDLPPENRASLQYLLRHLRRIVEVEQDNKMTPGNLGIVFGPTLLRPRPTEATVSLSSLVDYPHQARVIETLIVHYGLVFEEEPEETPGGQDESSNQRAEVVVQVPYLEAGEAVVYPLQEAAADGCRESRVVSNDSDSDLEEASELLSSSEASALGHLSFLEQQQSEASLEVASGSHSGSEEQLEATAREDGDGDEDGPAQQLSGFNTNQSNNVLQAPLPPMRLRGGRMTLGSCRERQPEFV", "probe-labelled cysteine peptide fold change": -0.132},
      {"target": "ATIC_P31939_101_VVACNLYPFVK (UniProt P31939)", "probe-labelled cysteine peptide fold change": -0.0132},
      {"target": "APOH_P02749_124_CTEEGK (UniProt P02749)", "probe-labelled cysteine peptide fold change": 0.632},
      {"target": "ATF6_P18850_321_ESACQSR<|>ATF6B_Q99941_340_ESACQSR (UniProt Q99941+P18850)", "probe-labelled cysteine peptide fold change": 0.753},
      {"target": "ANXA11_P50995_384_FNAVLCSR (UniProt P50995)", "sequence (P50995 whole entry, looked up)": "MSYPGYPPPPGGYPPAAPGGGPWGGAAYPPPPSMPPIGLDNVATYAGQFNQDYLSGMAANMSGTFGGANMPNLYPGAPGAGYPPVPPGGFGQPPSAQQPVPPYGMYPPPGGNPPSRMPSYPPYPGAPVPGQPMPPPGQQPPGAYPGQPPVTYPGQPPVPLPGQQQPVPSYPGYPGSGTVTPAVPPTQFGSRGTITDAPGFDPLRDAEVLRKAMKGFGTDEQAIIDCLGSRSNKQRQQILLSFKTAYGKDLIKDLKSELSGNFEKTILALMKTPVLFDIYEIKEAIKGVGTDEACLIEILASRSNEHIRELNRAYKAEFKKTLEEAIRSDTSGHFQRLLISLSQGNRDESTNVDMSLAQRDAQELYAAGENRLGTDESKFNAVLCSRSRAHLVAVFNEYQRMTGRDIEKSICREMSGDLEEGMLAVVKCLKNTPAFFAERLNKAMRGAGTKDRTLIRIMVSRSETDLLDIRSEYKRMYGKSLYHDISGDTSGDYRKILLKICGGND", "probe-labelled cysteine peptide fold change": -0.0174},
      {"target": "AHRR_A9YTQ3_485_DVGEDQVHPPLCHFPQR (UniProt A9YTQ3)", "probe-labelled cysteine peptide fold change": 0.678},
      {"target": "ATP6V1A_P38606_138_WDFTPCK (UniProt P38606)", "sequence (P38606 whole entry, looked up)": "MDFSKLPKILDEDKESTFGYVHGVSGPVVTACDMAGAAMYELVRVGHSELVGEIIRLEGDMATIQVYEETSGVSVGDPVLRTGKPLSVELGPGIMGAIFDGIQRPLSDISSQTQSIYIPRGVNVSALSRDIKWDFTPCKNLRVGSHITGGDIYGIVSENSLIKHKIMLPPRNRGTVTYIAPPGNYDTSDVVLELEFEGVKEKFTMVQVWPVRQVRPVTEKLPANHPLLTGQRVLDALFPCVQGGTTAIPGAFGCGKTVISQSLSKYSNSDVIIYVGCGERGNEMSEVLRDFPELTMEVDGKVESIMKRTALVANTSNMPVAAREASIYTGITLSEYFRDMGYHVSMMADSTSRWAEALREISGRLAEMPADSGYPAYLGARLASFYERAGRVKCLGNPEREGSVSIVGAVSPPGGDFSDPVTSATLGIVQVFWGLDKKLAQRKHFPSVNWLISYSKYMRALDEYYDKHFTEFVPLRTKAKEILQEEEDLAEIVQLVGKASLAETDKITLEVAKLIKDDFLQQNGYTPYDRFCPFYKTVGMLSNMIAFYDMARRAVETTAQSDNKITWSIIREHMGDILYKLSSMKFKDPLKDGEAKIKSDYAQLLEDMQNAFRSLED", "probe-labelled cysteine peptide fold change": -0.198},
      {"target": "ASAP1_Q9ULH1_652_QTALGNTVLHYCSMYSKPECLK (UniProt Q9ULH1)", "probe-labelled cysteine peptide fold change": 0.0362},
      {"target": "AMPD2_Q01433_107_SLPGPAPCLK (UniProt Q01433)", "probe-labelled cysteine peptide fold change": -0.11},
      {"target": "ARFGEF2_Q9Y6D5_76_YFLPFELACQSK<|>ARFGEF1_Q9Y6D6_88_YFLPFELACQSK (UniProt Q9Y6D6+Q9Y6D5)", "probe-labelled cysteine peptide fold change": -0.179},
      {"target": "ANKRD50_Q9ULJ7_113_QALAFHFCK (UniProt Q9ULJ7)", "probe-labelled cysteine peptide fold change": 0.472},
      {"target": "ANTXR1_Q9H6X2_257_VLCSFK (UniProt Q9H6X2)", "probe-labelled cysteine peptide fold change": 0.067},
      {"target": "BIN2_Q9UBW5_205_IGCYVTIFQNISNLR (UniProt Q9UBW5)", "probe-labelled cysteine peptide fold change": 0.21},
      {"target": "ARPC1B_O15143_26_TQIAICPNNHEVHIYEK (UniProt O15143)", "probe-labelled cysteine peptide fold change": 0.062},
      {"target": "ARPC1B_O15143_227_VAWVSHDSTVCLADADK (UniProt O15143)", "probe-labelled cysteine peptide fold change": 0.316},
      {"target": "ARF6_P62330_90_HYYTGTQGLIFVVDCADRDRIDEAR (UniProt P62330)", "sequence (P62330 whole entry, looked up)": "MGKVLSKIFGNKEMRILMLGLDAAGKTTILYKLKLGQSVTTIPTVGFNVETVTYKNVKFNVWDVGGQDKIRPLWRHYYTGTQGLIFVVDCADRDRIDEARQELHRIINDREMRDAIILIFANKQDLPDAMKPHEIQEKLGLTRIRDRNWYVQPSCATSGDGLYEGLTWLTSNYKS", "probe-labelled cysteine peptide fold change": -0.368},
      {"target": "ARSA_P15289_493_GEDPALQICCHPGCTPR (UniProt P15289)", "sequence (P15289 whole entry)": "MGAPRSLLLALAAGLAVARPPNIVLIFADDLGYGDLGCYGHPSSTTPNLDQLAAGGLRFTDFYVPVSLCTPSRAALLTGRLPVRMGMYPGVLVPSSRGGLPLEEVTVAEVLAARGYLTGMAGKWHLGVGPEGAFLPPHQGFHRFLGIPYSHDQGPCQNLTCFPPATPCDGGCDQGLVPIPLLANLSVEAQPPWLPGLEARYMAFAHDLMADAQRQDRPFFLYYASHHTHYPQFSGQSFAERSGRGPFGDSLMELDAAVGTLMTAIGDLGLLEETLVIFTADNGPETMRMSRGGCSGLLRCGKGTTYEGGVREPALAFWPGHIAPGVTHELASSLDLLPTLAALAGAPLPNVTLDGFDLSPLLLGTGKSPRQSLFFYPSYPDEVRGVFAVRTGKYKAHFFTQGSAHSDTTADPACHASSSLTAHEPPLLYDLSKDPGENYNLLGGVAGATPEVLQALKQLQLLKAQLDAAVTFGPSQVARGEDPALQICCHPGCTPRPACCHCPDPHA", "probe-labelled cysteine peptide fold change": 0.139},
      {"target": "ANAPC11_Q9NYG5_76_WLHAQQVQQHCPMCR (UniProt Q9NYG5)", "sequence (Q9NYG5 whole entry, looked up)": "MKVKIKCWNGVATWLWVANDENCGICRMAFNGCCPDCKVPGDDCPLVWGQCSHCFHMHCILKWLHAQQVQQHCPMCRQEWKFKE", "probe-labelled cysteine peptide fold change": -0.122},
      {"target": "AP2A1_O95782_492_TVFEALQAPACHENMVK (UniProt O95782)", "probe-labelled cysteine peptide fold change": 0.179},
      {"target": "BCAT1_P54687_338_EMFGSGTACVVCPVSDILYK (UniProt P54687)", "probe-labelled cysteine peptide fold change": 0.15},
      {"target": "ARID1A_O14497_2043_EEEQDQGVSCNK (UniProt O14497)", "probe-labelled cysteine peptide fold change": 0.662},
      {"target": "AKAP8_O43823_392+395_IQFACSVCK (UniProt O43823)", "probe-labelled cysteine peptide fold change": -0.0142},
      {"target": "ATP5F1A_P25705_244_KLYCIYVAIGQK (UniProt P25705)", "sequence (P25705 whole entry, looked up)": "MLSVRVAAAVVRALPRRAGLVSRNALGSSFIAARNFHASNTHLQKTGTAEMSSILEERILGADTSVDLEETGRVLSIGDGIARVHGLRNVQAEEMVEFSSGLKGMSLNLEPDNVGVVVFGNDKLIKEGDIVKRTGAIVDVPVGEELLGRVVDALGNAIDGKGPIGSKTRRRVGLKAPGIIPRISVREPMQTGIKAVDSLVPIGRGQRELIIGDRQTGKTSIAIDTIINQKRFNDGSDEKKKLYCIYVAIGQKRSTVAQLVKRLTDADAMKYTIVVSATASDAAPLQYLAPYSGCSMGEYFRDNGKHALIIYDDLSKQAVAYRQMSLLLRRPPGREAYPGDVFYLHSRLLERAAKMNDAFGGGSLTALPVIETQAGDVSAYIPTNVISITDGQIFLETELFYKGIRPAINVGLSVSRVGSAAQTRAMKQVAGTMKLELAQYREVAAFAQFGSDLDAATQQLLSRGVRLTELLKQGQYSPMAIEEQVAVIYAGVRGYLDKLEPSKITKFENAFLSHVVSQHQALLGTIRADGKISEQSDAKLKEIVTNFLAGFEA", "probe-labelled cysteine peptide fold change": -0.433},
      {"target": "ARRB2_P32121_270_CPVAQLEQDDQVSPSSTFCK (UniProt P32121)", "probe-labelled cysteine peptide fold change": 0.677},
      {"target": "AKAP17A_Q02040_17_AAATIVHDTSEAVELCPAYGLYLK (UniProt Q02040)", "probe-labelled cysteine peptide fold change": 0.583},
      {"target": "ANKRD10_Q9NXR5_140_SGSLECISALVANGAHVDLR (UniProt Q9NXR5)", "probe-labelled cysteine peptide fold change": -0.314},
      {"target": "ALG11_Q2TAA5_72_NQMVIAFFHPYCNAGGGGER (UniProt Q2TAA5)", "sequence (Q2TAA5 whole entry, looked up)": "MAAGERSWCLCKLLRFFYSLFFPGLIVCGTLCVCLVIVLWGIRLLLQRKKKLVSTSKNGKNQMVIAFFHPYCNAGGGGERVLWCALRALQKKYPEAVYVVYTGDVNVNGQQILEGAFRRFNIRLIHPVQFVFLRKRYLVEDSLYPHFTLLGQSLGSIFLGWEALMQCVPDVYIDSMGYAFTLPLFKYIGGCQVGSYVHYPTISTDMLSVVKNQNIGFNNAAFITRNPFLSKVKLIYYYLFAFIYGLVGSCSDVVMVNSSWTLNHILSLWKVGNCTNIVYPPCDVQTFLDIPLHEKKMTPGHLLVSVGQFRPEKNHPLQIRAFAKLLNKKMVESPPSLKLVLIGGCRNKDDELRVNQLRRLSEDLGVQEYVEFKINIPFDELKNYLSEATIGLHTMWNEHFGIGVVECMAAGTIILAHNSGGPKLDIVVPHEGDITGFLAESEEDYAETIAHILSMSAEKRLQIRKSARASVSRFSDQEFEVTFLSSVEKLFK", "probe-labelled cysteine peptide fold change": -0.0377},
      {"target": "ASMTL_O95671_274_AEAGEAGQATAEAECHR (UniProt O95671)", "probe-labelled cysteine peptide fold change": -0.103},
      {"target": "ATP5S_Q99766_134_CHYIEDDCLLR (UniProt Q99766)", "sequence (Q99766 whole entry, looked up)": "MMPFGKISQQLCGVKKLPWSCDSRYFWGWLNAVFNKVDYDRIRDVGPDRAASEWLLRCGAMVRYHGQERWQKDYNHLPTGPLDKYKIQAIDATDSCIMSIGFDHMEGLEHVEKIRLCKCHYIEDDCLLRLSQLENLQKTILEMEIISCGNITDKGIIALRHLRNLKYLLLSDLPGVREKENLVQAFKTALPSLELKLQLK", "probe-labelled cysteine peptide fold change": -0.0886}
    ]},
    {"compound": "CC1Cc2ccccc2N1C(=O)C1CCCN(C1)C(=O)CCl (mixture of isomers) [TRIM25 ligand 11 (diastereomer mixture)]", "experiment": "probe-labelled cysteine peptide fold change vs DMSO (competition) (log2 fold change); higher = less target engagement (more negative = stronger competition)", "settings": "50 µM; THP-1; incubation time: 4 h", "values": [
      {"target": "AIP_O00170_78_LPVWETIVCTMR (UniProt O00170)", "probe-labelled cysteine peptide fold change": 1.17},
      {"target": "APTX_Q7Z2E3_161_DAAQEAEAGTGLEPGSNSGQCSVPLK (UniProt Q7Z2E3)", "probe-labelled cysteine peptide fold change": -0.342},
      {"target": "ARHGAP25_P42331_154_VAGTPCGVFGQR (UniProt P42331)", "probe-labelled cysteine peptide fold change": -0.103},
      {"target": "AGPS_O00116_226_IVNLACK (UniProt O00116)", "probe-labelled cysteine peptide fold change": 0.311},
      {"target": "ARHGAP45_Q92619_528_SATISYYQMMHMQTAPLPVHFQMLCESSK (UniProt Q92619)", "probe-labelled cysteine peptide fold change": -0.236},
      {"target": "ATIC_P31939_101_VVACNLYPFVK (UniProt P31939)", "probe-labelled cysteine peptide fold change": 0.0726},
      {"target": "APOH_P02749_124_CTEEGK (UniProt P02749)", "probe-labelled cysteine peptide fold change": 0.551},
      {"target": "ATF6_P18850_321_ESACQSR<|>ATF6B_Q99941_340_ESACQSR (UniProt Q99941+P18850)", "probe-labelled cysteine peptide fold change": 1.73},
      {"target": "ANXA11_P50995_384_FNAVLCSR (UniProt P50995)", "probe-labelled cysteine peptide fold change": -0.0325},
      {"target": "AHRR_A9YTQ3_485_DVGEDQVHPPLCHFPQR (UniProt A9YTQ3)", "probe-labelled cysteine peptide fold change": 0.583},
      {"target": "ATP6V1A_P38606_138_WDFTPCK (UniProt P38606)", "probe-labelled cysteine peptide fold change": -0.819},
      {"target": "ASAP1_Q9ULH1_652_QTALGNTVLHYCSMYSKPECLK (UniProt Q9ULH1)", "probe-labelled cysteine peptide fold change": 0.157},
      {"target": "AMPD2_Q01433_107_SLPGPAPCLK (UniProt Q01433)", "probe-labelled cysteine peptide fold change": -0.295},
      {"target": "ARFGEF2_Q9Y6D5_76_YFLPFELACQSK<|>ARFGEF1_Q9Y6D6_88_YFLPFELACQSK (UniProt Q9Y6D6+Q9Y6D5)", "probe-labelled cysteine peptide fold change": -0.147},
      {"target": "ANKRD50_Q9ULJ7_113_QALAFHFCK (UniProt Q9ULJ7)", "probe-labelled cysteine peptide fold change": 0.778},
      {"target": "ANTXR1_Q9H6X2_257_VLCSFK (UniProt Q9H6X2)", "probe-labelled cysteine peptide fold change": 0.257},
      {"target": "BIN2_Q9UBW5_205_IGCYVTIFQNISNLR (UniProt Q9UBW5)", "probe-labelled cysteine peptide fold change": 0.194},
      {"target": "ARPC1B_O15143_26_TQIAICPNNHEVHIYEK (UniProt O15143)", "probe-labelled cysteine peptide fold change": 0.00851},
      {"target": "ARPC1B_O15143_227_VAWVSHDSTVCLADADK (UniProt O15143)", "probe-labelled cysteine peptide fold change": 0.0213},
      {"target": "ARF6_P62330_90_HYYTGTQGLIFVVDCADRDRIDEAR (UniProt P62330)", "probe-labelled cysteine peptide fold change": 0.0425},
      {"target": "ARSA_P15289_493_GEDPALQICCHPGCTPR (UniProt P15289)", "probe-labelled cysteine peptide fold change": 0.309},
      {"target": "ANAPC11_Q9NYG5_76_WLHAQQVQQHCPMCR (UniProt Q9NYG5)", "probe-labelled cysteine peptide fold change": 0.153},
      {"target": "AP2A1_O95782_492_TVFEALQAPACHENMVK (UniProt O95782)", "probe-labelled cysteine peptide fold change": 0.0904},
      {"target": "BCAT1_P54687_338_EMFGSGTACVVCPVSDILYK (UniProt P54687)", "probe-labelled cysteine peptide fold change": 0.0428},
      {"target": "ARID1A_O14497_2043_EEEQDQGVSCNK (UniProt O14497)", "probe-labelled cysteine peptide fold change": 0.268},
      {"target": "AKAP8_O43823_392+395_IQFACSVCK (UniProt O43823)", "probe-labelled cysteine peptide fold change": 0.0345},
      {"target": "ATP5F1A_P25705_244_KLYCIYVAIGQK (UniProt P25705)", "probe-labelled cysteine peptide fold change": 0.0534},
      {"target": "ARRB2_P32121_270_CPVAQLEQDDQVSPSSTFCK (UniProt P32121)", "probe-labelled cysteine peptide fold change": 0.57},
      {"target": "AKAP17A_Q02040_17_AAATIVHDTSEAVELCPAYGLYLK (UniProt Q02040)", "probe-labelled cysteine peptide fold change": 0.399},
      {"target": "ANKRD10_Q9NXR5_140_SGSLECISALVANGAHVDLR (UniProt Q9NXR5)", "probe-labelled cysteine peptide fold change": -0.119},
      {"target": "ALG11_Q2TAA5_72_NQMVIAFFHPYCNAGGGGER (UniProt Q2TAA5)", "probe-labelled cysteine peptide fold change": -0.618},
      {"target": "ASMTL_O95671_274_AEAGEAGQATAEAECHR (UniProt O95671)", "probe-labelled cysteine peptide fold change": -0.158},
      {"target": "ATP5S_Q99766_134_CHYIEDDCLLR (UniProt Q99766)", "probe-labelled cysteine peptide fold change": 0.0874}
    ]}
  ]
}
